This is an account of results in PubChem BioAssay.

Test [1] is described as follows: compounds binding Alexa647 anti-His antibody – biochemical, small-molecule microarray, 635 nm fluorescence, artefact control for SMM control protein annotation, primary screen (AID 1128).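 Also: score merges feature fluorescence with signal-to-noise for each printed compound spot.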 The note with it: higher = more signal.
The subject of test [2] is Human papillomavirus type 1a E7 protein (residues 1-88). The test is described as follows: HPV1a E7 small-molecule binders, primary screen, biochemical, small-molecule microarray, residues 1-88, 635 nm (AID 1129). As to conditions: small-molecule microarray binding, fluorescence 635 nm; higher = more signal.
Test [3] deals with Focal adhesion kinase 1 (Homo sapiens) (UniProt Q05397). Kind of test: PTK2 protein binding on printed compound slides – biochemical, small-molecule microarray, 635/667 nm fluorescence, BSA, DTT, primary screen (AID 1130).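 Also: composite of spot emission at 667 nm and signal to noise over triplicate slides.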 As to conditions: 635 nm fluorescence, higher = more signal.
Chain of Focal adhesion kinase 1 (Homo sapiens) (Q05397 whole entry, looked up): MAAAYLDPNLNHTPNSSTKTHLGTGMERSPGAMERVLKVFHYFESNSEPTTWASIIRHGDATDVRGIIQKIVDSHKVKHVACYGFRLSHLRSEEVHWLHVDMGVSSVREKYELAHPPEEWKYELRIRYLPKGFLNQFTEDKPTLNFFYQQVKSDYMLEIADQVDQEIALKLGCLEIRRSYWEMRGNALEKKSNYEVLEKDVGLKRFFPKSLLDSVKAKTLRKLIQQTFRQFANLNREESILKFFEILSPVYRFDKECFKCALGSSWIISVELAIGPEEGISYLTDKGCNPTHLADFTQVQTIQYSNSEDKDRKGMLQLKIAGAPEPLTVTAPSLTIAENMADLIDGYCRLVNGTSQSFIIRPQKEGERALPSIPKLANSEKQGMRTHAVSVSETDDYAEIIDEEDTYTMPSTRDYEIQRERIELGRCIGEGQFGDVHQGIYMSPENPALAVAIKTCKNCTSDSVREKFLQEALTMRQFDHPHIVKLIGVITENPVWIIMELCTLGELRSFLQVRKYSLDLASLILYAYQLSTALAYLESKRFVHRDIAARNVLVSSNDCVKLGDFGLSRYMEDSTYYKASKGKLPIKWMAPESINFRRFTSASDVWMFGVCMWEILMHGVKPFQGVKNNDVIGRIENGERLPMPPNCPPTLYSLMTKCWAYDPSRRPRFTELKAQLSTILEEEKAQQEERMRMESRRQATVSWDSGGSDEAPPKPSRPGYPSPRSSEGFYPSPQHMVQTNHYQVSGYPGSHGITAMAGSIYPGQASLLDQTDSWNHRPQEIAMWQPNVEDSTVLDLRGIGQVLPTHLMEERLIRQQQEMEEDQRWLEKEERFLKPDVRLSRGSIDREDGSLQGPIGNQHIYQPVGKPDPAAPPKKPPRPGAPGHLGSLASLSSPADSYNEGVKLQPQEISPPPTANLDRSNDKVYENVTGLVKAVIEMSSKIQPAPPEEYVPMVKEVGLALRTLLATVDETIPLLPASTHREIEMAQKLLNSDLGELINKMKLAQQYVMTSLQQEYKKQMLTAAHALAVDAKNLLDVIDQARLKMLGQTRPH
The subject of test [4] is Fibrinogen (Alexa647-labelled). The test is described as follows: Alexa647-fibrinogen binding to printed small molecules – biochemical, small-molecule microarray, 635/667 nm fluorescence, artefact control for SMM control-protein annotation, profiling panel (AID 1131).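 Also: z-score merges 667 nm fluorescence with per-spot signal-to-noise over triplicate slides.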 As to conditions: fibrinogen-A647 binding fluorescence, higher = more signal.
Test [5] deals with Follistatin (Homo sapiens) (UniProt P19883). The test is described as follows: FST protein binding to printed compounds – biochemical, small-molecule microarray, 635/667 nm fluorescence, primary screen (AID 1132). The note with it: 635 nm fluorescence, higher = more signal.
Chain of Follistatin (Homo sapiens) (P19883 whole entry, looked up): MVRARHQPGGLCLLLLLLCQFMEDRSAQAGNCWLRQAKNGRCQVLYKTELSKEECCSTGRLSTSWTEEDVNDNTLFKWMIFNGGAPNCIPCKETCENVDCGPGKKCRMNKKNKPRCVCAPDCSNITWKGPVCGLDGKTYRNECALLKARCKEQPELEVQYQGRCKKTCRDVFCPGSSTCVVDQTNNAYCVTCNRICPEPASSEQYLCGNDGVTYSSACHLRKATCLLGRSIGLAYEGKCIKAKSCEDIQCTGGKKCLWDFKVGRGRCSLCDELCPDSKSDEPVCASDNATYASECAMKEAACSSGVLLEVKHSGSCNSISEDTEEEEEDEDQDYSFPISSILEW
For test [6], the target named is Fibroblast growth factor 2 (Homo sapiens) (UniProt P09038). The test is described as follows: basic fibroblast growth factor binding to printed compounds – biochemical, small-molecule microarray, 635/667 nm fluorescence, primary screen (AID 1133). As to conditions: FGF2, fluorescence 635/667, higher = more signal.
Chain of Fibroblast growth factor 2 (Homo sapiens) (P09038 whole entry, looked up): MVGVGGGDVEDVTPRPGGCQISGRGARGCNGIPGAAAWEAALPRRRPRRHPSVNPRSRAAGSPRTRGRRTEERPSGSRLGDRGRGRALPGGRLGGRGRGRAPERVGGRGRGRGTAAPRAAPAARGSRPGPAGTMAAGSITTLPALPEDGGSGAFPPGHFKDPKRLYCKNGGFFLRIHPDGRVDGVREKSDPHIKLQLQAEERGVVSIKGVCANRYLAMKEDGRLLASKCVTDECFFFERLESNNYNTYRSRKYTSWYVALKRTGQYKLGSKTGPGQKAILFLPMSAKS
Test [7] in a line: JC-1 mitochondrial potential readout, lung cancer cells – cell-based, A549, JC-1 fluorescence, basal, 24 h, 100 nL, profiling panel (AID 1138).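 Also: A549 lung adenocarcinoma cells under basal conditions with no added stimulus; test concentration not given here.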 The note with it: higher = more signal.
Test [8] relates to Lefty1. The test is described as follows: Lefty1 protein binding to printed compounds – biochemical, small-molecule microarray, 635/667 nm fluorescence, primary screen (AID 1139). The note with it: fluorescence 635/667, higher = more signal.
For test [9], the system named is wheat germ agglutinin (Triticum aestivum), Alexa647-labelled. The test is described as follows: Alexa647-WGA lectin binding to printed small molecules – biochemical, small-molecule microarray, 635/667 nm fluorescence, artefact control for SMM control-protein annotation, profiling panel (AID 1140).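 Also: score merges 667 nm feature emission with signal to noise over triplicate slides.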 The note with it: WGA-A647 binding, 635 nm fluorescence, higher = more signal.

The target of test [10] is Luciferin 4-monooxygenase (Photinus pyralis) (UniProt P08659). The test is described as follows: inhibition of purified Photinus pyralis luciferase – biochemical, luminescence, purified enzyme, 2006 set, primary screen (AID 1141).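 Also: cell-free assay with purified firefly luciferase at 100 ng per well in PBS; test concentration not given here.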 As to conditions: purified firefly luciferase, SteadyGlo luminescence, 30 min; higher = more signal, called active from +8 up or from −8 down.
Chain of Luciferin 4-monooxygenase (Photinus pyralis) (P08659 whole entry, looked up): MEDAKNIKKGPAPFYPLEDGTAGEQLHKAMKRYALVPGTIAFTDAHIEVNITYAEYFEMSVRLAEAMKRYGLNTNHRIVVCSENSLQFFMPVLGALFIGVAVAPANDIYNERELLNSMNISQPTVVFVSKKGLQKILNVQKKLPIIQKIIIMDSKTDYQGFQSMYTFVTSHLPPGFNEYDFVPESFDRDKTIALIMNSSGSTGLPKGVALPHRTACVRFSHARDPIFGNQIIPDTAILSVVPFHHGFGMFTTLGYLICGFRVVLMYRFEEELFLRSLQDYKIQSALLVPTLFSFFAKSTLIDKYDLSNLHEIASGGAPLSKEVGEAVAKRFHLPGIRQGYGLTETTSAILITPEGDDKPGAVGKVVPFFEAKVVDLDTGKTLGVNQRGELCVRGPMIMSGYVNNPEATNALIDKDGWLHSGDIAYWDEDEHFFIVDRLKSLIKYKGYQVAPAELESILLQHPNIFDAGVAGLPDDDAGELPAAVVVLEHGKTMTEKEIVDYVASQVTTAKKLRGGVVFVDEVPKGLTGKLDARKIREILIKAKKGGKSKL
Test [11] deals with Wnt5a (protein binding on small-molecule microarray). The test is described as follows: small molecules binding Wnt5a protein – biophysical, small-molecule microarray, 635/667 nm fluorescence, primary screen (AID 1142).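 Also: fluorescence read at 667 nm with signal to noise per printed feature.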 As to conditions: 635 nm fluorescence, higher = more signal.
Test [12] can be described thus: ATP-based viability of Huh7 replicon cells – cell-based, CellTiter-Glo luminescence, basal, 48 h, cytotoxicity control for HCV replication inhibitor project, primary screen (AID 1143).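 Also: Huh7 hepatoma cells carrying a hepatitis C replication reporter with no stimulus; test concentration not given here.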 As to conditions: higher = more signal, called active from +8 up or from −8 down. For orientation: Replicon systems follow genome replication, usually without infectious particles.
Test [13] in a line: Pseudomonas biofilm growth suppression – PAO1 strain, BacTiter-Glo luminescence, LB-PBS, primary screen (AID 1144). As to conditions: P. aeruginosa PAO1 biofilm, 12 h, higher = more signal.
Test [14] is described as follows: basal CRE-LacZ reporter activity in PC12 – cell-based, unstimulated, primary screen (AID 1145). As to conditions: no forskolin, luminescence, 4.5 h, higher = more signal, called active from +8 up or from −8 down.
The nature of test [15]: forskolin-driven CRE-LacZ activity in PC12 – cell-based, CRE-LacZ reporter, forskolin-stimulated, primary screen (AID 1146).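 Also: PC12 cells with 6xCRE LacZ reporter stimulated by forskolin 10 µM; beta-galactosidase reporter signal reflecting CREB driven transcription.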 As to conditions: luminescence, 4.5 h, higher = more signal, called active from +8 up or from −8 down.
Test [16] deals with Streptavidin (Streptomyces avidinii) (UniProt P22629). The test is described as follows: compounds binding control protein streptavidin – biophysical, small-molecule microarray, 635/667 nm fluorescence, artefact control for SMM compound annotation, primary screen (AID 1147).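 Also: signal reflects streptavidin binding to arrayed compounds as a control protein.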 The note with it: higher = more signal.
Chain of Streptavidin (Streptomyces avidinii) (P22629 whole entry, looked up): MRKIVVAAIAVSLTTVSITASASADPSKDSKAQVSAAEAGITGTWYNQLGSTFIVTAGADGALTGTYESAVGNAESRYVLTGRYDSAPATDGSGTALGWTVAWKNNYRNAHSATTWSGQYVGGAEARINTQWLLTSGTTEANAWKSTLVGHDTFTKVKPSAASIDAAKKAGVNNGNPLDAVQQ
A short description of test [17]: probe aInhba binding on compound microarray – biochemical, small-molecule microarray, 635/667 nm fluorescence, primary screen (AID 1148).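 Also: score merges 667nm spot fluorescence with signal-to-noise for antibody binding to printed compounds.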 As to conditions: higher = more signal.
In test [18] the target is Torsin-1A (Homo sapiens) (UniProt O14656). Kind of test: TOR1A wild-type binding on microarray – cell lysate, small-molecule microarray, lysate, 635/667 nm, primary screen (AID 1149). The note with it: COS7 hTOR1A-WT lysate, 635 nm fluorescence, higher = more signal.
Chain of Torsin-1A (Homo sapiens) (O14656 whole entry, looked up): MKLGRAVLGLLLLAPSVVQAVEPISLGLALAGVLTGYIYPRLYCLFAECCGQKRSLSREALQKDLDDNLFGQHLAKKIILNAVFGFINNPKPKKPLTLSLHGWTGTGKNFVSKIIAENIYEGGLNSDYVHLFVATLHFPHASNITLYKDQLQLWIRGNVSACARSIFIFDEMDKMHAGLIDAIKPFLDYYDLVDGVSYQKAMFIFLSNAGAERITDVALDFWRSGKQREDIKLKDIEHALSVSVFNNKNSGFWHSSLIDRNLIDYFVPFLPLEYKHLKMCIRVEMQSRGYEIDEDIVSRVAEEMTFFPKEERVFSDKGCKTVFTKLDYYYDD
Test [19] shares this target. The test is described as follows: torsin A mutant lysate binding on microarrays – cell lysate, small-molecule microarray, COS7 lysate, 635/667 nm fluorescence, primary screen (AID 1150).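 Also: score pools 667 nm emission and signal to noise measuring lysate protein binding.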 The note with it: COS7 hTOR1A mutant lysate, 635 nm fluorescence, higher = more signal.
Test [20] deals with Sonic hedgehog protein (Shh). The test is described as follows: Sonic hedgehog microarray binding compounds – biochemical, small-molecule microarray, 635/667 nm fluorescence, primary screen (AID 1151).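 Also: Shh protein binding to compounds spotted on small-molecule microarray slides; score combines spot fluorescence intensity with signal-to-noise across triplicate slides.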 As to conditions: 635 nm fluorescence, higher = more signal.

The source made the active and inactive calls. Unless noted, no rule for the calls is given here.

On to `CCCC=C(CCC)[C@@H](NS(=O)(=O)c1ccc(C(F)(F)F)cc1)c1ccc(-c2ccccc2)cc1`, for which the composite z-score is 0.826 in test [1]; 1.23 in test [2]; 0.998 in test [3]; 0.694 in test [4]; 1.26 in [5]; -0.0729 in [6]. For the same compound, the composite z-score is 0.565 in [8]; 1.2 in [9]; 0.281 in [11]; 0.991 in test [16]; 0.0445 in test [17]; 0.059 in test [18]. Moreover, the values for the composite z-score in [19] and in test [20] were 0.664 and 0.618, respectively. For the same compound, the z-score in test [7] is 1.89; in test [10], 2.63 (inactive); in [12], -2.08 (inactive); in [13] it was 0.524 (inactive); in test [14], -0.372 (inactive); in test [15], 0.486 (inactive).

In the case of `Cc1ccc([C@@H]2CC=C(C(=O)O)[C@H](c3ccccc3)N2S(=O)(=O)c2ccc(C)cc2)cc1`, the composite z-score in [1] is 2.65; in test [2], 1.24; in test [3], 0.574; in test [4] it was 0.894; in test [5], -0.358; in [6], -0.847. Besides, the composite z-score is -0.691 in [8]; 1.35 in [9]; 0.382 in test [11]; 1.77 in test [16]; 0.277 in test [17]; 0.385 in test [18]. The composite z-score in [19] is 0.528; in test [20] it was 0.157. Moreover, the z-score in [7] was -1.47; in test [10], 1.33 (inactive); in test [12], -0.385 (inactive); in test [13], 0.134 (inactive); in [14], 0.332 (inactive); in [15], -0.311 (inactive).

For `O=C1C[C@@](C(=O)NC2CC2)(c2ccc([N+](=O)[O-])cc2)[C@@H](c2ccc(CO)cc2I)N1CC12CC3CC(CC(C3)C1)C2`, the composite z-score in [1] was -0.317; in [2] it was 1.18; in test [3], 0.32; in [4], 0.751; in [5], 1.07; in test [6], 0.718. The composite z-score in test [8] was 1.15; in test [9], 0.793; in test [11], 0.157; in test [16], 0.376; in test [17], -0.134; in [18] it was -0.371. Besides, the composite z-score was found to be 0.362 in test [19] and 1.95 in test [20]. Further, the z-score in [7] is -0.558; in test [10] it was -0.318 (inactive); in test [12], -5.82 (inactive); in test [13] it was 0.87 (inactive); in test [14] it was 0.818 (inactive); in test [15], 1.25 (inactive).

With `COc1ccc([Si](C)(C)[C@H]2[C@H](CC(=O)N(CCO)Cc3ccccc3)O[C@@]3(C(=O)N(C)c4ccccc43)[C@@H]2C)cc1`, the composite z-score in test [1] is 1.62; in test [2], 1.08; in test [3], 0.711; in [4] it was -0.0177; in test [5] it was 1.06; in test [6], 1.01. For the same compound, the composite z-score was 1.11 in [8]; -0.0039 in [9]; 0.321 in test [11]; 0.153 in test [16]; -0.0986 in test [17]; 0.0317 in test [18]. In addition, the composite z-score in test [19] was determined as 0.83; in test [20], 1.65. In addition, the z-score in test [7] is 1.61; in test [10], 0.59 (inactive); in [12], -5.59 (inactive); in test [13] it was -0.306 (inactive); in test [14] it was 4.69 (inactive); in test [15], 0.0125 (inactive).

Take `CC(C)=C1C(=O)C(c2ccccc2)=C2CN3C(=O)N(CCc4ccccc4)C(=O)[C@]3(Cc3ccccc3)[C@H]21`: the composite z-score was 1.39 in test [1]; -0.992 in test [2]; 0.521 in test [3]; -0.358 in [4]; -1.04 in test [5]; -0.77 in test [6]. Also, the composite z-score was -0.961 in test [8]; -0.112 in test [9]; -0.355 in test [11]; 0.0686 in test [16]; 0.128 in [17]; -2.07 in test [18]. Further, the composite z-score in test [19] was -1.13; in [20] it was -1.32. Further, the z-score in test [7] is 1.45; in test [10] it was 0.451 (inactive); in [12], -0.462 (inactive); in test [13] it was 0.105 (inactive); in test [14] it was 0.783 (inactive); in [15], 0.379 (inactive).
